Reference: ChEMBL document CHEMBL3988442, “University of Dundee, Small-Polar-MMV Screening Library” (2021)
Screen size: about 48,000 compounds; about 13,000 (27%) showed an effect of 50% or more. The list shows a part of the results.

These molecules were tested on Wolbachia pipientis (assay: Anti-Wolbachia Cell-Based Screen). Conditions: 5 µM.
Assay type: functional
Parameters: scale not given: in the data most compounds retested in dose-response had high values

Compound	Percent Effect
CN(CCC#N)C(=O)C(C)(C)Oc1ccc(C(N)=O)cc1	113.2%
COCCN1CCCCC12CC(=O)N(c1cccc(C#N)c1)C2.O=C(O)C(F)(F)F (stereo not drawn)	96.19%
Cc1ccc2cc(CNCCCN3CCOCC3)c(=O)[nH]c2c1	-6.489%
Cc1ccc(-c2cc(CNC(=O)N3CCC(CO)CC3)on2)cc1	6.064%
O=C(O)C(F)(F)F.O=C(O)C(F)(F)F.O=c1ccc2c(n1Cc1cccnc1)CCN(Cc1ccoc1)CC2	110%
N#CCCN(C(=O)CN1CCCC1Cc1ccccc1)c1ccccc1 (stereo not drawn)	14.76%
CC(C)Cc1nc(CSCC(=O)N2CCC(C)CC2)no1	4.489%
COc1c(C)cnc(CN2CCC(N(C)S(C)(=O)=O)CC2)c1C	116.9%
CN(C)C(=O)c1nc2c(n1C)CCN(Cc1ccccc1)C2	0.7909%
O=S(=O)(CCCNC1CCc2ncnn2C1)c1ccccc1 (stereo not drawn)	113.7%
N#Cc1cccc(S(=O)(=O)NC(=O)CCOCC(F)(F)F)c1	2.733%
Cc1cnn(CC2CCCN2Cc2nnc(C3CC3)o2)c1 (stereo not drawn)	113.6%
O=C(NCc1ccncc1)N(Cc1ccc(F)cc1F)C1CC1	-2.267%
COCCNC(=O)Nc1cc2c(cc1SC)OCCO2	8.638%
Cc1noc([C@@]23CCO[C@@H]2CCN(C(=O)c2c(C)noc2C)C3)n1	-5.968%
O=S(=O)(C1CC1)N1CCC2(CC1)CC(Oc1ccccn1)CO2 (stereo not drawn)	-5.73%
CCC(CC)c1cc(CNC(=O)N2CCC(CO)CC2)on1	3.231%
COc1ccc(-c2c(C)nn3c(=N)c(C#N)n[nH]c23)cc1OC	107.4%
O=C(c1ccoc1)N1Cc2cnn(CC3CC3)c2C(COCC2CC2)C1 (stereo not drawn)	83.82%
Cc1cncc(CN2CC[C@@](O)(CNC(=O)c3c[nH]cn3)[C@H](O)C2)c1	108.4%
O=C(O)C(F)(F)F.O=C1CC2(CCN(CC3CC3)C2)CN1c1ccc2c(c1)OCO2 (stereo not drawn)	-8.293%
CCNC(=O)[C@@H]1C[C@@H](N)CN1C(=O)Cc1cc(C)ccc1C	-80.39%
CC1COCCN1Cc1nc(-c2ccc(F)cc2)no1 (stereo not drawn)	110.9%
CCS(=O)(=O)N1C[C@@H](OCc2cccnc2)[C@H]2OCCC[C@H]21.O=C(O)C(F)(F)F	-26.44%
CC(=O)c1c(C)nn(CC(=O)Nc2ccc(F)cc2)c1C	6.274%

Compound	Percent Effect
CC(C)N1CCC2(CC1)CC(CC(N)=O)c1ccc(F)cc12.O=C(O)C(F)(F)F (stereo not drawn)	14.5%
OC(CNCCn1cccn1)c1ccc2c(c1)OCCO2 (stereo not drawn)	4.861%
CCc1nsc(N2CCn3c(nnc3-c3ccccc3)C2)n1	-13.36%
Cc1cccc(CN2CCN(c3nc(CO)cs3)CC2)c1	-5.528%
Cc1cc(-c2nn(C)c(Cl)c2CN2Cc3ccccc3C(O)C2)no1 (stereo not drawn)	9.326%
CN(Cc1nc(-c2cccnc2)no1)C(=O)c1cccn1C	-3.845%
Cc1ccc(OCCC(=O)N(C)CCC#N)cc1C	-4.451%
Cc1cccc(NC(=O)N2Cc3c(CN(C)C)nn(C)c3C2)c1	-10.1%
O=C(Nc1cnccn1)[C@H]1COC[C@H]2CN(C3CCCC3)C[C@H]21.O=C(O)C(F)(F)F	12.06%
CCc1nc2n(n1)CC(NCc1cc(OC)c3c(c1)OCO3)CC2 (stereo not drawn)	105%
CC(NCc1cccc(NC(=O)C2CCCCC2)c1)c1cnn(C)c1 (stereo not drawn)	104.4%
CC(C)n1cnc2c1C(C(=O)N(C)C)N(Cc1ccccc1)CC2.O=C(O)C(F)(F)F (stereo not drawn)	-8.577%
C[S+]([O-])c1ccc(CNc2ccc(F)cc2OC(F)F)cc1 (stereo not drawn)	0.9094%
Cc1ccccc1-c1noc(-c2ccc(N(C)C3CCOCC3)nc2)n1	1.469%
Cl.Cn1ccnc1N1CCN(C(=O)Cc2ccc(F)cc2)CC1	9.363%
C[C@H]1CN(C)C[C@@]12COCCN(C(=O)Cc1ccccc1)C2.O=C(O)C(F)(F)F	7.732%
Cn1c(NCCN2CCCCCC2)c(C#N)c(=O)n(C)c1=O	6.229%
Cl.Oc1cc(C2CCNCC2)nc(-c2ccsc2)n1	186.4%
CCCC(NC(=O)c1cnccn1)c1nnc2ccccn12 (stereo not drawn)	41.87%
CC(C)CNC(=O)Cn1cc(C(N)=O)c(-c2ccccc2)n1	7.305%
Cc1oc(C(=O)O)cc1S(=O)(=O)Nc1cc(Br)ccc1Cl	106.9%
Cc1cc(C)c(CNC(=O)N2CCCC2c2cc(C)on2)c(=O)[nH]1 (stereo not drawn)	104.6%
CCCNC(=O)NC(=O)CNC(C)(C)c1ccc2c(c1)OCCO2	109.8%
Cc1cccc(N2CCC3(CCCN3Cc3c(C)nn(C)c3C)CC2)n1	12.41%
CC(C)C(=O)N1CCN(Cc2ccccn2)CC2(CC(=O)N(C)C2)C1.O=C(O)C(F)(F)F.O=C(O)C(F)(F)F (stereo not drawn)	98.24%

Compound	Percent Effect
CCC(=O)N1CCCC1c1nccnc1Nc1ncccn1 (stereo not drawn)	-3.342%
CN(CCNC(=O)N1CCN(Cc2ccon2)CC1)C1CCCC1	-5.523%
FC1(F)CCN(Cc2cccnc2)CC12CCN(c1ccccc1)C2.O=C(O)C(F)(F)F.O=C(O)C(F)(F)F.O=C(O)C(F)(F)F (stereo not drawn)	93.27%
CS(=O)(=O)c1ccc(OCCNCc2c(F)cccc2F)cc1	-4.502%
C=C(C)CN1CCC(n2cc(C3CCCC3)nn2)CC1	14.96%
CN(CCCNC(=O)c1ccccc1F)CC(F)(F)F	0.1047%
CCCNC(=O)CN1CCN(c2nc(CC)ns2)CC1	-2.637%
NC[C@H]1CC[C@H](C(NC(=O)CC2CCCCC2)c2ccccn2)CC1 (stereo partly drawn)	140.5%
O=C(NCc1nc2ccccc2[nH]1)c1cc2n(n1)CCCO2	4.478%
Cc1ccc(C(CNCc2cccn2C)N2CCOCC2)s1 (stereo not drawn)	12.06%
CCN1CCCc2cc(CN3CCc4nc(C)[nH]c(=O)c4C3)ccc21	122.7%
Cl.Cl.O=C(NCc1cncc2c1CCN(Cc1ccoc1)C2)C1CC1	-1.129%
COCCn1cc(-c2cc(C(=O)N3CCCC3)c3ccccn23)nc1C	-3.651%
CCOCCn1c(=O)[nH]c2cc(C(=O)N(C)CCc3cn[nH]c3)ccc21	-12.36%
CC(O)CN(CC(=O)NC(=O)NCC(F)(F)F)c1ccccc1 (stereo not drawn)	-9.09%
O=C(c1ccc[nH]1)N1CCO[C@H]2CC(COCc3ccccn3)C[C@@H]21 (stereo partly drawn)	10.05%
O=C(CCc1ccc(OC(F)(F)F)cc1)N1CCCS1(=O)=O	14.48%
CCC(NC(=O)c1nn(C)cc1C(=O)O)c1ccccc1 (stereo not drawn)	82.78%
CN(Cc1cn2c(n1)CN(C1CCOC1)CC2)Cc1ccco1.O=C(O)C(F)(F)F.O=C(O)C(F)(F)F (stereo not drawn)	-12.79%
COCCN1CCN(CC(=O)NC2(C#N)CCCC2)CC1	5.801%
CN(C)C[C@H]1OC[C@@H]2CCN(C(=O)NCc3cccc(F)c3)C[C@@H]21	12.45%
Cc1ncsc1C(=O)N1CCCCC1c1cc2nc(C)c(C)c(O)n2n1 (stereo not drawn)	146.5%
CC(NC(=O)c1cc(N2CCNC2=O)ccc1F)c1ccc(F)cc1 (stereo not drawn)	-0.5858%
CC(=O)N1CCOC[C@H](OCC(=O)N(C)C)C1	-10.39%
CN(Cc1nc(C2CC2)no1)C(=O)c1cccc(CC2CCNCC2)c1	-25.8%

Compound	Percent Effect
CC(C)(C)c1noc(-c2nc3c([nH]2)CCCNC3=O)n1	2.046%
N#Cc1cn(C2CC2)c(=O)n(Cc2noc(-c3ccsc3)n2)c1=O	-8.2%
Cc1cc(C(=O)NCc2ccnc(N3CCN(C)CC3)c2)c(C)s1	0.2044%
CC(C)(C)c1cn2c(n1)C(CNCc1cnn3ccccc13)CCC2 (stereo not drawn)	3.116%
CN(C)c1cccc(C(=O)NCC(O)c2cccs2)c1 (stereo not drawn)	-6.039%
Cc1cc(C)n(CC2CN(Cc3nc(C4CC4)no3)CCO2)n1 (stereo not drawn)	104.8%
OCCNc1nccc(-c2cn3nccc3nc2C2CCCCC2)n1	109.1%
CCCC(NC(=O)c1ccc(OC)cc1F)c1nnn[nH]1 (stereo not drawn)	-0.1945%
O=C(NCCn1cnc(C2CCCC2)cc1=O)c1ccc(=O)[nH]n1	-1.303%
O=C(c1ccc[nH]1)N1CCc2cc(S(=O)(=O)N3CCOCC3)ccc2C1	106.5%
Cc1csc(N2CCN(CC(=O)Nc3c(C)n[nH]c3C)CC2C)n1 (stereo not drawn)	7.256%
c1ccc(-c2nc(SCc3nnc(C4CC4)o3)n[nH]2)nc1	-8.457%
CCc1noc(C(C)N2CCN(Cc3noc(C)n3)CC2)n1 (stereo not drawn)	-22.55%
Cc1nc(CN2CCC3(CCCN(Cc4ccoc4)C3)C2=O)cs1.O=C(O)C(F)(F)F.O=C(O)C(F)(F)F (stereo not drawn)	117.4%
COc1ccc(C(=O)N(C)Cc2nnc3ccccn23)cc1	104.5%
CC1c2ncc(CN3CCN(C)CC3)n2CCN1CC1CC1.O=C(O)C(F)(F)F.O=C(O)C(F)(F)F.O=C(O)C(F)(F)F (stereo not drawn)	-5.269%
CCc1nc(CN(Cc2cccs2)CC2CCCO2)no1 (stereo not drawn)	3.529%
CN(C)C(=O)[C@H]1C[C@@H]2CCN(C3CCOCC3)C[C@@H]2O1.O=C(O)C(F)(F)F	90.19%
CCCN(Cc1cnc2ccccc2n1)Cc1ccccc1OC	-2.298%
CN(C)C(=O)C1CCN(C2CCN(CC3CCC3)CC2)CC1.O=C(O)C(F)(F)F.O=C(O)C(F)(F)F	115.1%
CN(Cc1ccc(Br)s1)Cn1nc(-c2ccccc2)oc1=O	38.33%
Clc1ccc(OCCN2CCN(CCn3cncn3)CC2)cc1	-7.454%
Cn1cc(C(=O)NC2CCN(C(=O)NCCSC(F)(F)F)CC2)cn1	19.88%
